# Measured values reported in PubChem BioAssay (EPA / NIEHS).
# “And” between values parts separate entries of the source, which are not always exact repeats. Equal entries are not always repeated. The source made the active and inactive calls. Rule for the calls: active = hit-call score of the fitted dose curve at least 0.9, where 1 is the maximum; inactive = score below 0.9.
# Read-out: Intercellular Adhesion Molecule 1 (ICAM1), ICAM1 (gene 3383)
# Test: BSK_KF3CT_ICAM1: BioMAP Diversity Plus: KF3CT Assay for Intercellular Adhesion Molecule 1 (ICAM1) Biomarker Activity (AID 2283067)
# Settings: primary human keratinocytes with fibroblasts; actives raise or lower the signal
# Experimental: BSK_KF3CT is a cell-based, multiplexed-readout assay that uses keratinocytes and foreskin fibroblasts, a human skin primary cell co-culture, with measurements taken at 24 hours after chemical dosing in a 96-well plate.BSK_KF3CT_ICAM1 is an assay component measured in the BSK_KF3CT assay. It measures ICAM-1 antibody related to regulation of gene expression using ELISA technology.Data from the assay component BSK_KF3CT_ICAM1 was analyzed into 1 assay endpoint. This assay endpoint, BSK_KF3CT_ICAM1, was analyzed with bidirectional fitting relative to DMSO as the negative control and baseline of activity. Using a type of binding reporter, gain or loss-of-signal activity can be used to understand changes in the signaling as they relate to the gene ICAM1. Furthermore, this assay endpoint can be referred to as a primary readout, because this assay has produced multiple assay endpoints where this one serves a signaling function. To generalize the intended target to other relatable targets, this assay endpoint is annotated to the cell adhesion molecules intended target family, where the subfamily is Immunoglobulin CAM.
# The levels of cell surface (or secreted, indicated by the prefix "s") biomarker endpoints were measured by ELISA. Overt cytotoxicity to cells in confluent adherent cultures (all systems other than the BT system) was assessed by measuring total protein levels using sulforhodamine B (SRB) staining in parallel cultures at the time of biomarker measurements, indicated as SRB endpoints. For proliferation assays for adherent cell types, individual cell types are cultured at sub-confluence and relative cell numbers quantified by SRB staining at time points optimized for each system (48 h: 3C and CASM3C systems; 72 h: BT and HDF3CGF systems; 96 h: SAg system). SRB was performed by staining cells with 0.1% SRB after fixation with 10% TCA and reading wells at 560 nm.Viability and proliferation of PBMC (T cells) was quantified by Alamar Blue reduction for the SAg and BT systems. For PBMC viability (referred to as PBMC Cytotoxicity within the assay endpoint names), cells were plated (75,000/well in a 96-well plate) and then chemical samples added for 1 h before addition of activators, SEB and TSST-1 (20 ng/mL final concentration each). Cells were incubated for 90 h. Then, Alamar Blue (20 uL/well) (Invitrogen, Cat DAL1100) was added for 6 h, and the plates were read with a fluorescence microplate reader at 546/580 nm (excitation/emission). For PBMC proliferation, cells were plated and activated as above but incubated for only 16 h prior to addition of Alamar Blue. Plates were read after 6 h.
SMILES,AC50,outcome
CC(C)(C)c1ccc(O)c(O)c1,5.79 µM (active),–
Cc1ccc(C(=O)c2ccccc2)cc1,–,inactive
O=C(O)C(F)(F)OC(F)(F)C(F)(F)OC(F)(F)C(F)(F)OC(F)(F)C(F)(F)C(F)(F)C(F)(F)F,20.7 µM (active) and 21.8 µM (active),–
Oc1c(Cl)cc(Cl)cc1Sc1cc(Cl)cc(Cl)c1O,3.11 µM (active) and 3.28 µM (active),–
CS(=O)(=O)c1ccc([C@@H](CC2CCCC2)C(=O)Nc2cnccn2)cc1Cl,–,inactive
CCCCCCCCCCCCCCC,–,inactive
CCCCCCCCCCCCCCCCCC[N+](C)(C)Cc1ccccc1,5.58 µM (active),–
Oc1cc2ccccc2cc1O,–,inactive
COc1cccc(O)c1,–,inactive
CCCCCCCCCCCC,15.2 µM (active) and 15.8 µM (active),–
O=C(NO)c1ccccc1,–,inactive
Cc1ccc(N=Nc2c(O)ccc3ccccc23)c(C)c1,–,inactive
CCCCC=O,–,inactive
CCCCC(CC)C(=O)O (stereo not given),–,inactive
CCCCCCCCCCCCOS(=O)(=O)O,–,inactive
CC(=O)Nc1ccc(O)cc1,–,inactive
Cc1[nH]nc2c1N=C(c1ccccc1Cl)c1cc([N+](=O)[O-])ccc1N2,–,inactive
CN(C)c1ccc(C(=C2C=CC(=[N+](C)C)C=C2)c2ccccc2)cc1,0.516 µM (active),–
NC(=NCCCCCCN=C(N)/N=C(\N)Nc1ccc(Cl)cc1)/N=C(\N)Nc1ccc(Cl)cc1,7.53 µM (active),–
C[C@]12CC[C@@H]3c4ccc(O)cc4CC[C@H]3[C@@H]1C[C@@H](O)[C@@H]2O,–,inactive

SMILES,AC50,outcome
OCC(F)(F)C(F)(F)C(F)(F)C(F)(F)C(F)(F)C(F)(F)C(F)(F)C(F)(F)C(F)(F)C(F)(F)C(F)(F)F,–,inactive
C=CC(=O)OCCC(F)(F)C(F)(F)C(F)(F)C(F)(F)C(F)(F)C(F)(F)C(F)(F)C(F)(F)F,–,inactive
CCCCCc1ccc(O)cc1,27.6 µM (active),–
C=CC(=C)CC/C=C(\C)CCC=C(C)C,–,inactive
N=C(N)c1ccc(OCCCCCOc2ccc(C(=N)N)cc2)cc1,–,inactive
O=C1NS(=O)(=O)c2ccccc21,–,inactive
COCN(COC)c1nc(N(COC)COC)nc(N(COC)COC)n1,–,inactive
CN(C)CCOC(c1ccccc1)c1ccccc1,–,inactive
OCC(CO)(CBr)CBr,–,inactive
O=P(O)(O)CCC(F)(F)C(F)(F)C(F)(F)C(F)(F)C(F)(F)C(F)(F)C(F)(F)C(F)(F)F,–,inactive
Oc1ccc(Cc2ccccc2O)cc1,–,inactive
CC[N+](CC)(CC)Cc1ccccc1,–,inactive
CCOC(=O)CN[C@@H](C(=O)N1CC[C@H]1C(=O)NCc1ccc(/C(N)=N/O)cc1)C1CCCCC1,–,inactive
Cc1cccc2c1ccc1ccccc12,–,inactive
O=C(NCc1ncc(C(F)(F)F)cc1Cl)c1c(Cl)cccc1Cl,–,inactive
O=P(O)(O)CCC(F)(F)C(F)(F)C(F)(F)C(F)(F)C(F)(F)C(F)(F)F,–,inactive
CCCCc1oc2ccccc2c1C(=O)c1cc(I)c(OCCN(CC)CC)c(I)c1,22.8 µM (active),–
O=C1c2ccc(O)c(O)c2C(=O)c2c(O)ccc(O)c21,–,inactive
O=C(CCCN1CCC(O)(c2ccc(Cl)cc2)CC1)c1ccc(F)cc1,–,inactive
CN(CCO)S(=O)(=O)C(F)(F)C(F)(F)C(F)(F)C(F)(F)C(F)(F)C(F)(F)C(F)(F)C(F)(F)F,–,inactive
